In PubChem BioAssay (Tox21):
Results filed as inconclusive are left out. The source made the active and inactive calls. Unless noted, the call rests on the fitted dose curve; in most records, active means well fitted curve in the direction sought with a large enough effect in the repeat runs; inconclusive means weak or mixed curves; inactive means no such curve, though single readings can be large; an effect the other way counts as inactive or inconclusive.

How the values were obtained:
[1] = target: Progesterone receptor (Homo sapiens) (UniProt P06401); experiment: qHTS assay to identify small molecule agonists of the progesterone receptor (PR) signaling pathway (AID 1346784; calls by dose curve; further: on the % scale 0 is the no-effect control and ±100 the full control effect; nearly all actives have a fitted effect of over 30% in size)
Sequence of Progesterone receptor (Homo sapiens) (P06401 whole entry, looked up): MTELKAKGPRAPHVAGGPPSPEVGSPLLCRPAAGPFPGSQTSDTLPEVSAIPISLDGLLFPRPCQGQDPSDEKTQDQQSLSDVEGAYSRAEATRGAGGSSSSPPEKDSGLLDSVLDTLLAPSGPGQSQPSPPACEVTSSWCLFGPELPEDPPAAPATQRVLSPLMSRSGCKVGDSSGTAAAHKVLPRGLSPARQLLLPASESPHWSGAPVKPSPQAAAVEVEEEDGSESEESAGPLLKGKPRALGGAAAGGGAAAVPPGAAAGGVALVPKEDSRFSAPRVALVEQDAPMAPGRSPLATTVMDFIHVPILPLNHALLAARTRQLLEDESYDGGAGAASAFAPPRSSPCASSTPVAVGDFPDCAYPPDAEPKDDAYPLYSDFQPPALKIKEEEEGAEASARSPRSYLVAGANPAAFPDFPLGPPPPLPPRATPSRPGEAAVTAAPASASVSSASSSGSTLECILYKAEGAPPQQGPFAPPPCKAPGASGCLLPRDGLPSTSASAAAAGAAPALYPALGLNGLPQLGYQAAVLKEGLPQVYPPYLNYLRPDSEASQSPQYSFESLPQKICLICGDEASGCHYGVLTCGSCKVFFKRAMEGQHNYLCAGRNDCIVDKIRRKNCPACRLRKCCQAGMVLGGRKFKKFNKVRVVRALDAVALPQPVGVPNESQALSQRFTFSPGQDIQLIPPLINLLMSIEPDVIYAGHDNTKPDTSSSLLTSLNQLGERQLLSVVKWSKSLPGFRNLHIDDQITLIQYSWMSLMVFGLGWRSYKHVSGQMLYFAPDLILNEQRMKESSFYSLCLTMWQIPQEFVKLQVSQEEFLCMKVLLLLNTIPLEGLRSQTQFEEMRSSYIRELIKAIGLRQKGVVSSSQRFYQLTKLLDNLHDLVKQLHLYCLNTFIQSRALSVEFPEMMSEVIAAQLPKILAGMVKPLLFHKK
Summary of the method: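 Agonist qHTS: compounds pinned onto 3,000 PR-UAS-bla HEK 293T cells per well in charcoal-stripped serum medium, 16hr at 37C, then beta-lactamase activity measured by LiveBLAzer FRET fluorescence after 2 hours at room temperature.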

[2] = target: Progesterone receptor (Homo sapiens) (UniProt P06401); experiment: qHTS assay to identify small molecule antagonists of the progesterone receptor (PR) signaling pathway (AID 1346795; active means well fitted inhibition curve with a large enough effect in the signal ratio in the repeat runs, not every such curve was filed as active; the % refers to the signal ratio; further: on the % scale 0 is the no-effect control and ±100 the full control effect)
Summary of the method: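 Antagonist mode with agonist R5020 at 1 nM final and 16 hr incubation at 37C. Reporter was beta-lactamase driven by UAS in HEK293T (PR-UAS-bla), 2% charcoal-stripped serum; signal from LiveBLAzer FRET substrate, 2 hr at room temperature.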

[3] = qHTS assay to identify small molecule antagonists of the progesterone receptor (PR) signaling pathway - cell viability counter screen (AID 1346798); further: nearly all actives have a fitted effect of over 50% in size; further: potency means the concentration at half of the fitted maximal effect
Summary of the method: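 Cytotoxicity read as CellTiter-Glo luminescence (30 min, room temperature) in the same wells as the beta-lactamase readout. HEK293T PR-UAS-bla cells in charcoal-stripped 2% FBS received compound and R5020, then 16 h at 37C, 5% CO2.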

[4] = qHTS assay to identify small molecule agonists of the progesterone receptor (PR) signaling pathway - cell viability counter screen (AID 1346799; calls by dose curve; further: on the % scale 0 is the no-effect control and ±100 the full control effect; nearly all actives have a fitted effect of over 45% in size)
Summary of the method: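 Cytotoxicity measured by CellTiter-Glo luminescence (30 min, RT) in the same wells as the PR beta-lactamase agonist read. Those HEK293T cells had 16 h compound treatment at 37 C in 2% charcoal-stripped FBS medium.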

[5] = qHTS assay to identify small molecule antagonists of the TGF-beta/Smad signaling pathway - cell viability counter screen (AID 1346824); further: on the % scale 0 is the no-effect control and ±100 the full control effect; nearly all actives have a fitted effect of over 50% in size
Summary of the method: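 SBE-bla HEK 293T cells, incubated overnight, then compound plus 0.25 ng/mL TGF-beta1 (stock added) for 5 hr at 37 C. Viability was read in the same wells by CellTiter-Glo luminescence after 30 min at room temperature.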

[6] = qHTS assay to identify small molecule agonists of the TGF-beta/Smad signaling pathway - cell viability counter screen (AID 1346829); further: top concentration of the series differs between compounds; on the % scale 0 is the no-effect control and ±100 the full control effect; nearly all actives have a fitted effect of over 45% in size
Summary of the method: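 Compound-treated SBE-bla HEK 293T cells (5 hr, 37 C) were assessed for viability with CellTiter-Glo in parallel with the reporter read.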

[7] = qHTS assay to identify small molecule agonists of the TGF-beta/Smad signaling pathway (AID 1346859; active means well fitted activation curve with a large enough effect in the signal ratio in the repeat runs, not every such curve was filed as active; the % refers to the signal ratio; further: series mostly up to about 77 µM; on the % scale 0 is the no-effect control and ±100 the full control effect)
Summary of the method: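 Fluorescence (ex 405 nm; em 460 and 530 nm) was read 2 h after LiveBLAzer FRET substrate at RT. The preceding compound treatment of overnight-plated SBE-bla HEK293T cells lasted 5 h at 37 C.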

[8] = target: Thyrotropin-releasing hormone receptor (Homo sapiens) (UniProt P34981); experiment: qHTS assay to identify small molecule antagonists of the thyrotropin-releasing hormone receptor (TRHR) signaling pathway (AID 1346877; active means well fitted inhibition curve with a large enough effect in the repeat runs, not every such curve was filed as active; further: series mostly up to about 51 µM; on the % scale 0 is the no-effect control and ±100 the full control effect)
Sequence of Thyrotropin-releasing hormone receptor (Homo sapiens) (P34981 whole entry, looked up): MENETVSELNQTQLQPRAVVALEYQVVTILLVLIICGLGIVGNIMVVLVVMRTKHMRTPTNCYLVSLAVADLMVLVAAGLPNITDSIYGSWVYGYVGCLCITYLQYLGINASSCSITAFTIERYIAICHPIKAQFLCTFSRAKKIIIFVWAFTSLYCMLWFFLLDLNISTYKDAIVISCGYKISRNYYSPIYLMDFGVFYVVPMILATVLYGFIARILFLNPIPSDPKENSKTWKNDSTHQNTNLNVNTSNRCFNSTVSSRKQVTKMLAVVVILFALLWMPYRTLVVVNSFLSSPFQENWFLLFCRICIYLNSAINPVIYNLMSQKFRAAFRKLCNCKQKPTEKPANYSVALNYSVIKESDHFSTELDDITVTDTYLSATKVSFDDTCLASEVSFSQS
Summary of the method: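 Following an 18 h incubation at 37 °C and a 2 h calcium dye load, TRHR-HEK293 cells were exposed to compound (5 min, room temperature) and challenged with TRH, 1 nM final.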

[9] = target: Thyrotropin-releasing hormone receptor (Homo sapiens) (UniProt P34981); experiment: qHTS assay to identify small molecule agonists of the thyrotropin-releasing hormone receptor (TRHR) signaling pathway (AID 1346891; calls by dose curve; further: series mostly up to about 58 µM; on the % scale 0 is the no-effect control and ±100 the full control effect)
Summary of the method: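 Agonist-mode intracellular calcium readout: kinetic fluorescence over 3 min at 1 s intervals after compound addition to TRHR-HEK293 cells (18 h seeded, 2 h dye-loaded at 37 C). Fifteen concentrations, triplicates.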

[10] = Human pregnane X receptor (PXR) small molecule agonists, qHTS cell viability counter screen (AID 1346977); further: nearly all actives have a fitted effect of over 50% in size; further: potency means the concentration at half of the fitted maximal effect
Summary of the method: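 Same-well viability read: CellTiter-Fluor added after 23 hr compound exposure, fluorescence measured 1 hr later. Cells were PXR-Luc HepG2 seeded at 2,000/well in 5% charcoal-stripped FBS medium, rested 5 hr before dosing at 37 C.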

[11] = Caspase-3/7 induction in HepG2 cells by small molecules, qHTS assay (AID 1346978); further: on the % scale 0 is the no-effect control and ±100 the full control effect; nearly all actives have a fitted effect of over 15% in size
Summary of the method: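 Wild-type HepG2 cells, 2,000/well, settled 5 hr at 37 C and 5% CO2, then compound-treated for 17 hr; caspase-3/7 activity read by luminescent Caspase-Glo 3/7 after 30 min at room temperature.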

[12] = Caspase-3/7 induction in CHO-K1 cells by small molecules, qHTS assay (AID 1346980); further: on the % scale 0 is the no-effect control and ±100 the full control effect; nearly all actives have a fitted effect of over 15% in size
Summary of the method: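 Wild-type CHO-K1 cells exposed to compounds for 17hr at 37 C, 5% CO2. Caspase-3/7 activity then measured by Caspase-Glo 3/7 luminescence after 30min at room temperature.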

[13] = Caspase-3/7 induction in HepG2 cells by small molecules, qHTS cell viability counter screen (AID 1346981); further: nearly all actives have a fitted effect of over 30% in size; further: potency means the concentration at half of the fitted maximal effect
Summary of the method: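 Viability determined by CellTiter-Fluor fluorescence in HepG2 wells also used for the luminescent Caspase-Glo 3/7 read. Compounds were present for 16 hr at 37 C, 5% CO2 before reagent addition.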

[14] = target: Nuclear receptor subfamily 1 group I member 2 (Homo sapiens) (UniProt O75469); experiment: Human pregnane X receptor (PXR) small molecule agonists, qHTS assay (AID 1346982); further: nearly all actives have a fitted effect of over 35% in size; further: potency means the concentration at half of the fitted maximal effect
Sequence of Nuclear receptor subfamily 1 group I member 2 (Homo sapiens) (O75469 whole entry, looked up): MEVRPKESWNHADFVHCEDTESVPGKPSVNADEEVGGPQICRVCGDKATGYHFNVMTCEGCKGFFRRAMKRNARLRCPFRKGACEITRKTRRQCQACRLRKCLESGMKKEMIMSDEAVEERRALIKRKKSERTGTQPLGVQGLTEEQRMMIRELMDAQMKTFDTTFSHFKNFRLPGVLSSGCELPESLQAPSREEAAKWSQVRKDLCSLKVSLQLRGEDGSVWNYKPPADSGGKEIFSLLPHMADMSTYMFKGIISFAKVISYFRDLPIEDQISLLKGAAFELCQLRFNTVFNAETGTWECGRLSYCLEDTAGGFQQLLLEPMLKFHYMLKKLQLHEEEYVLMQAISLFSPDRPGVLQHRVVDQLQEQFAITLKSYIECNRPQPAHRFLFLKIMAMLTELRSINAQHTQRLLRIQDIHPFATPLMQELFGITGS
Summary of the method: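 Compound-induced hPXR transactivation of a CYP3A4 luciferase reporter was scored in HepG2 PXR-Luc cells over 24 hr at 37 C, 5% CO2, by luminescence.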

[15] = target: Nuclear receptor subfamily 1 group I member 2 (Rattus norvegicus) (UniProt Q9R1A7); experiment: Rat pregnane X receptor (rPXR) activation by small molecules, qHTS assay (AID 1346983); conditions: rPXR luciferase reporter cells, One-Glo luminescence, 24 h; max activation: stronger effect = higher value; further: on the % scale 0 is the no-effect control and ±100 the full control effect; nearly all actives have a fitted effect of over 20% in size
Sequence of Nuclear receptor subfamily 1 group I member 2 (Rattus norvegicus) (Q9R1A7 whole entry, looked up): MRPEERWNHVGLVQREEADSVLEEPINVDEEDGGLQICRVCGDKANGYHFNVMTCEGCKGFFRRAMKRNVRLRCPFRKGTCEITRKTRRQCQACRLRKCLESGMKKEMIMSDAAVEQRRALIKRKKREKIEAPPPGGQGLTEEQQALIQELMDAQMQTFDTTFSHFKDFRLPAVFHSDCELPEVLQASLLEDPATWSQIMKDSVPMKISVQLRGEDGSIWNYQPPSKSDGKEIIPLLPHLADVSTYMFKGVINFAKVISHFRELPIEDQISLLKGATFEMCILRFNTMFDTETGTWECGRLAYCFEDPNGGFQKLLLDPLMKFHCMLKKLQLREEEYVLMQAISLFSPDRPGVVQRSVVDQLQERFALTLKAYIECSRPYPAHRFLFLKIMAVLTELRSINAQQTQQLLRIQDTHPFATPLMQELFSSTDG
Summary of the method: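 Cell-based rPXR activation assay: rPXR cells, 2,000 per well, rested 5hr at 37 C, then exposed to compounds in DMSO for 24 hr at 37 C. Luciferase activity read by One-Glo luminescence after 30 min at room temperature.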

[16] = target: Nuclear receptor subfamily 1 group I member 2 (Homo sapiens) (UniProt O75469); experiment: CYP3A4 induction through human pregnane X receptor (PXR) by small molecules, qHTS assay (AID 1346984); further: on the % scale 0 is the no-effect control and ±100 the full control effect; nearly all actives have a fitted effect of over 40% in size
Summary of the method: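 Readings come from a luciferase reporter: DPX-2 cells, which are HepG2 cotransfected with PXR and a CYP3A4-promoter construct, were exposed to test compounds for 24 h at 37C before One-Glo detection.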

[17] = target: Nuclear receptor subfamily 1 group I member 2 (Homo sapiens) (UniProt O75469); experiment: Human pregnane X receptor (PXR) activation by small molecules, qHTS assay (AID 1346985); further: on the % scale 0 is the no-effect control and ±100 the full control effect; nearly all actives have a fitted effect of over 40% in size
Summary of the method: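 DPX-2 cells (HepG2 co-transfected with a PXR response element and a CYP3A4-promoter luciferase construct) were seeded at 2,000 per well, rested 5 hr at 37C, then exposed to DMSO-dissolved compounds for 24 hr. Activation was read as luciferase luminescence.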

[18] = Caspase-3/7 induction in CHO-K1 cells by small molecules, qHTS cell viability counter screen (AID 1346979); further: nearly all actives have a fitted effect of over 35% in size; further: potency means the concentration at half of the fitted maximal effect
Summary of the method: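 Cytotoxicity counter screen: CellTiter-Fluor added to compound-treated wild-type CHO-K1 cells at 16 h (37C, 5% CO2), fluorescence measured 1 h later; same wells as caspase-3/7 measurement.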

[19] = target: Cytochrome P450 2D6 (Homo sapiens) (UniProt P10635); experiment: Cytochrome P450 Family 2 Subfamily D Member 6 (CYP2D6) small molecule antagonists: luciferase reporter qHTS assay (AID 1671196); further: nearly all actives have a fitted effect of over 50% in size; further: potency means the concentration at half of the fitted maximal effect
Sequence of Cytochrome P450 2D6 (Homo sapiens) (P10635 whole entry, looked up): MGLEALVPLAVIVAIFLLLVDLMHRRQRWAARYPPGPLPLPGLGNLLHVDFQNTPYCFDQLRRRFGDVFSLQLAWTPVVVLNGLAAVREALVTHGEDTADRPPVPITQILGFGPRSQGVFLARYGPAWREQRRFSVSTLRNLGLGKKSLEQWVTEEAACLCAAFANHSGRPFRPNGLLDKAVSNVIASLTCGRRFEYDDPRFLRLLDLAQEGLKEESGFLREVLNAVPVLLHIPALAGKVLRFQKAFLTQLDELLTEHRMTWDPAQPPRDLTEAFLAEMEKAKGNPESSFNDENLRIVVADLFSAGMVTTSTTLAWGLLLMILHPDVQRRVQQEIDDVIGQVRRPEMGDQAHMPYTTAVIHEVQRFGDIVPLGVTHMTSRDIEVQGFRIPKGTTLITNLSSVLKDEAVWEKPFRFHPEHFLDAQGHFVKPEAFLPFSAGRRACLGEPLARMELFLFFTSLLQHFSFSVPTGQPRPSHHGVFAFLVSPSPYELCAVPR
Summary of the method: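 Each well received CYP2D6 with its proluciferin substrate and chemical, sat 10 min, then got NADPH regeneration solution for 1 h at room temperature. Luminescence in RLU served as the activity measure.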

[20] = target: Cytochrome P450 2C19 (Homo sapiens) (UniProt P33261); experiment: Cytochrome P450 Family 2 Subfamily C Member 19 (CYP2C19) small molecule antagonists: luciferase reporter qHTS assay (AID 1671197); further: potency means the concentration at half of the fitted maximal effect; nearly all actives have a fitted effect of over 65% in size
Sequence of Cytochrome P450 2C19 (Homo sapiens) (P33261 whole entry, looked up): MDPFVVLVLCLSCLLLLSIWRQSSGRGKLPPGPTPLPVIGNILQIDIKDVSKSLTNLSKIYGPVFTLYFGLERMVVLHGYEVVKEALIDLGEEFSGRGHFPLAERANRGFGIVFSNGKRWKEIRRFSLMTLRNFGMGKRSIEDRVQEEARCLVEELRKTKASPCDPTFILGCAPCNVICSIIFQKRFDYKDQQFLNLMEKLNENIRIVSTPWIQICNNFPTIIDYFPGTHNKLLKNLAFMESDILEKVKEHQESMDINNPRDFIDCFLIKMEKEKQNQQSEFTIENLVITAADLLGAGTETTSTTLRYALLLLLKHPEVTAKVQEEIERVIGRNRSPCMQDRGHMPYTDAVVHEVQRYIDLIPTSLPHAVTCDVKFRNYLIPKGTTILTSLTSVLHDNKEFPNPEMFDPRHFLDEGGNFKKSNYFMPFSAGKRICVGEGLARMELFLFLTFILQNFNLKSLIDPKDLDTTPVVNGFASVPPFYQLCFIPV
Summary of the method: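 P450-Glo CYP2C19 screening system; proluciferin substrate; DMSO compound stocks; 10 min RT preincubation; NADPH regeneration, 1 h at 37C; luciferin detection reagent, 20 min RT; luminescence as RLU.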

CO[C@@H]1[C@H](OC(=O)/C=C/C=C/C=C/C=C/C(=O)O)CC[C@]2(CO2)[C@H]1[C@@]1(C)O[C@@H]1CC=C(C)C
active: Potency [14] 15.4 µM
inactive: Potency [1] | Potency [2] | Potency [3] | Potency [4] | Potency [5] | outcome [6] | Potency [7] | outcome [8] | Potency [9] | Potency [10] | Potency [11] | Potency [12] | Potency [13] | max activation [15] 0.0882% | Potency [16] | Potency [17]

Nc1ccc(N)c2c1C(=O)c1ccccc1C2=O
inactive: Potency [1] | Potency [2] | Potency [4] | Potency [5] | outcome [6] | Potency [7] | outcome [8] | Potency [9] | Potency [11] | Potency [12]
active: Potency [3] 27.3 µM | Potency [10] 9.69 µM | Potency [18] 24.3 µM | Potency [13] 21.7 µM | Potency [19] 35.6 µM | Potency [20] 22.4 µM

CCC(CC)Nc1ccc(C)c(C)c1
active: Potency [20] 7.1 µM
inactive: Potency [1] | Potency [2] | Potency [3] | Potency [4] | Potency [5] | outcome [6] | Potency [7] | outcome [8] | Potency [9] | Potency [10] | Potency [11] | Potency [18] | Potency [12] | Potency [13] | Potency [14] | Potency [19]
